Experimental data from PubChem BioAssay (NCATS).
Results filed as inconclusive are left out. Calls of active or inactive are those of the source. Calls follow the shape of the dose curve; as a rule, active = well fitted inhibition curve with a large enough effect; inconclusive = small, poorly fitted or top-dose-only effect; inactive = flat fitted curve, though single readings scatter.

What follows are molecules tested on HEK293 (assay: Cytotoxic Profiling of Annotated Libraries Using Quantitative High-Throughput Screening (AID 1296008; also: nearly all actives have a fitted effect of over 60% in size)). Conditions: Five cell lines viability, CellTiter-Glo ATP luminescence, 48-72 h; max response: stronger effect = lower value.
Summary of the method: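 Cells exposed to compounds for 48 or 72 hr at 37 degrees Celsius. Viability read as ATP-coupled luminescence with CellTiter-Glo after 10 min at room temperature.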
% is scaled to controls: 0 for no effect and ±100 for the full control effect; potency is read from the fitted curve at half-maximal effect.

Compound | max response | Potency
CC1=C(CCC(C)CC(=O)O)[C@@]2(C)CCCC(C)(C)C2CC1=O (some centres undefined) | 0.185% (inactive) | –
O=C1CCC=CC1(O)C(=O)OCc1ccccc1O[C@@H]1O[C@H](CO)[C@@H](O)[C@H](O)[C@H]1O (some centres undefined) | -24.1% (inactive) | –
COc1ccc(CCO[C@@H]2O[C@H](CO[C@@H]3OC[C@H](O)[C@H](O)[C@H]3O)[C@@H](O)[C@H](O)[C@H]2O)cc1 | -0.354% (inactive) | –
C[C@@H]1O[C@@H](O[C@H]2[C@H](O)[C@@H](O)[C@H](OC3CCC4(C)C5CCC(C)(C(CO)OC6OC(CO)C(O)C(O)C6O)CC5=CCC4C3(C)C)O[C@@H]2CO)[C@H](O)[C@H](O)[C@H]1O (some centres undefined) | 4.31% (inactive) | –
COc1cc(O)cc(C)c1C(=O)O[C@H]1[C@@H](OC(C)=O)[C@H](n2ccc(=O)[nH]c2=O)O[C@@H]1CO | 4.85% (inactive) | –
CC12CCC(OC3OC(CO)C(O)C(OC4OC(CO)C(O)C(O)C4O)C3O)CC1CCC1C2CCC2(C)/C(=C3/COC(=O)C3)CCC12O (centres undefined) | -1.14% (inactive) | –
C[C@@H]1O[C@@H](O[C@H]2[C@@H](OC(=O)[C@]34CCC(C)(C)CC3C3=CCC5[C@@]6(C)C[C@H](O)[C@H](O[C@@H]7O[C@H](C(=O)O)[C@@H](O)[C@H](O)[C@H]7O)[C@@](C)(C(=O)O)C6CC[C@@]5(C)[C@]3(C)CC4)OC[C@H](O)[C@@H]2O)[C@H](O)[C@H](O)[C@H]1O[C@@H]1OC[C@@H](O)[C@H](O)[C@H]1O (some centres undefined) | -1.89% (inactive) | –
CC1(C(=O)O)CCCC2(C)C3=CCC4CC3(CCC12)CC4CO (centres undefined) | -3.78% (inactive) | –
COc1cc2c(cc1OC)[C@@H]1[C@H](O)[C@@H](OC)C=C3CCN(C2)[C@H]31 | – | 4.53 µM (active)
CC(=O)OC[C@]12[C@H](OC(C)=O)C(=O)[C@@H]3[C@@H](OC(C)=O)[C@@]14O[C@@]3(C)COC(=O)c1cccnc1[C@@H](C)[C@H](C)C(=O)O[C@@H]([C@H](O)[C@@H]2OC(C)=O)[C@]4(C)O | -0.596% (inactive) | –
COC(=O)Cc1cc2c(c([N+](=O)[O-])c1)N(C(=O)CC[C@H](N)C(=O)O)CC2 | -4.25% (inactive) | –
O=C(NCc1cccc(O)c1)c1cc2cc(F)ccc2[nH]1 | -13.7% (inactive) | –
Cc1ccc(F)cc1C(=O)Nc1ccc(C(=O)N2Cc3cccn3Cc3ccccc32)c(Cl)c1 | – | 9.2 µM (active)
COc1ccc([C@@H]2OC[C@H]3[C@@H]2CO[C@@H]3c2ccc(OC3OC(CO)C(O)C(O)C3O)c(OC)c2)cc1OC (some centres undefined) | -3.32% (inactive) | –
C/C=C/c1ccc2c(c1)[C@@H](C)[C@H](c1ccc(O)cc1)O2 | 1.71% (inactive) | –
C=C1C(=O)OC2CC3(C)C(CC12)C(C)=CC(O)C3OC(C)=O (centres undefined) | -3.84% (inactive) | –
CCCOC(c1cc2nccc(C(=O)O)c2[nH]1)c1ccccc1Cl (centres undefined) | -12.6% (inactive) | –
CC(=O)O[C@]1(C(C)=O)CC[C@H]2[C@@H]3C[C@H](C)C4=CC(=O)C=C[C@]4(C)[C@@]3(F)[C@@H](O)C[C@@]21C | -1.51% (inactive) | –
CC(C)CNCc1ccc(-c2ccccc2S(=O)(=O)N2CCCC2)cc1 | -19.2% (inactive) | –
OC[C@H]1O[C@@H](Oc2ccccc2)[C@H](O)[C@@H](O)[C@@H]1O | 0.0932% (inactive) | –

Compound | max response | Potency
OCC1OC(Oc2cc(O)cc(/C=C/c3ccc(O)cc3)c2)C(O)C(O)C1O (centres undefined) | 2.65% (inactive) | –
C/C1=C\CC[C@]2(C)O[C@@H]2[C@H](O)[C@H](C(C)C)[C@H](OC(=O)/C=C/c2ccccc2)C1 | -26.5% (inactive) | –
CC1=CC2C(CC1OC1OC(CO)C(O)C(O)C1O)C(C)CC(=O)C2C(C)C (centres undefined) | -0.187% (inactive) | –
COC(=O)c1ccc(OC(CO)C(O)c2ccc(O)c(OC)c2)c(OC)c1 (centres undefined) | 1.51% (inactive) | –
COc1ccc(/C=C/C(=O)O[C@@H]2[C@@H](O)[C@H](C)O[C@@H](O[C@H]3[C@@H]4C=CO[C@@H](O[C@H]5O[C@@H](CO)[C@H](O)[C@@H](O)[C@@H]5O)[C@@H]4[C@@]4(CO)O[C@@H]34)[C@@H]2OC(C)=O)cc1 | 0.0012% (inactive) | –
COc1cc2c(cc1OC)CC(=O)N(CCCNC[C@H]1Cc3cc(OC)c(OC)cc31)CC2 | -6.01% (inactive) | –
COC1CC(OC2CCC3(C)C(=CCC4C3C(OC(C)=O)C(OC(=O)/C=C/c3ccccc3)C3(C)C(C(C)O)CCC43O)C2)OC(C)C1OC1CC(OC)C(OC2OC(C)C(OC3OC(CO)C(O)C(O)C3O)C(OC)C2O)C(C)O1 (centres undefined) | -2.45% (inactive) | –
CC1=C(C(=O)O)/C(=C\CO[C@@H]2O[C@H](CO)[C@@H](O)[C@H](O)[C@H]2O)C(OC(=O)/C=C/c2ccc(O)cc2)C1 (some centres undefined) | 0.858% (inactive) | –
O=C(CCc1ccccc1)N1CCC(O)(Cn2cnc3cc(Cl)ccc3c2=O)CC1 | -25.5% (inactive) | –
C[C@@H]1O[C@@H](O[C@@H]2[C@@H](O)[C@H](O[C@H]3CC[C@@]4(C)C(CC[C@]5(C)C4CC=C4[C@@H]6CC(C)(C)CC[C@]6(C(=O)O[C@@H]6O[C@H](CO)[C@@H](O)[C@H](O)[C@H]6O)CC[C@]45C)C3(C)C)O[C@H](C(=O)O)[C@H]2O)[C@H](O)[C@H](O)[C@H]1O (some centres undefined) | 3.46% (inactive) | –
c1ccc(N2CCN(CCc3nn[nH]n3)CC2)cc1 | -5.85% (inactive) | –
C=C[C@@](C)(O)CC/C=C(\C)C(=O)O[C@@H]1[C@@H]2O[C@]2(C)[C@H]2[C@H](O[C@@H]3O[C@H](CO)[C@@H](O)[C@H](O)[C@H]3O)OC=C[C@@]12O | 0.966% (inactive) | –
CNC(=O)c1ccccc1Nc1nc(Nc2ccc(N3CCNCC3)cc2)ncc1Cl | – | 0.0651 µM (active)
CCCC(=O)C1CCN(c2ncnc3c2CN(C(=O)c2ccc(-c4ccccc4)cc2)CC3)CC1 | – | 18.4 µM (active)
CC(C)[C@H]1CC[C@@]2(O)COC(=O)[C@H]2[C@@H]1/C=C(\CO)C(=O)O | 2.97% (inactive) | –
C[C@@H]1O[C@@H](O[C@@H]2CO[C@@H](O[C@H]3CC[C@@]4(C)C(CC[C@]5(C)C4CC=C4[C@@H]6CC(C)(C)CC[C@]6(C(=O)O[C@@H]6O[C@H](CO)[C@@H](O)[C@H](O)[C@H]6O)CC[C@]45C)[C@]3(C)CO)[C@H](O)[C@H]2O[C@@H]2O[C@H](CO)[C@@H](O)[C@H](O)[C@H]2O)[C@H](O)[C@H](O)[C@H]1O (some centres undefined) | 1.34% (inactive) | –
COc1cc(OC)c(/C=C/S(=O)(=O)Cc2ccc(OC)c(NCC(=O)O)c2)c(OC)c1 | – | 0.058 µM (active)
COc1ccc(CC2NCCc3c2[nH]c2ccc(C)cc32)cc1OC (centres undefined) | – | 10.3 µM (active)
C=CC[C@]12C[C@@H](OC)C(=O)C(OC)=C1O[C@@H](c1cc(OC)c3c(c1)OCO3)[C@@H]2C | -8.3% (inactive) | –
